Reference: the supplement of paper PMC8728848
Only a selection was taken, and the strongest signals are over-represented in it overall.

Columns and labels:
Assay in all cases: glycan array binding signal (z-score within array); higher = stronger binding
Settings in all cases: glycan notation: IUPAC condensed, linker removed
Glc(a1-6)Glc(a1-6)Glc = target: Glc(a1-6)Glc(a1-6)Glc
Outline: (§1)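 Glycan array data came from 3228 arrays in the Consortium for Functional Glycomics database, and only arrays with an available protein sequence were kept. Glycan names were put into IUPAC-condensed notation, and columns mapping to the same glycan were averaged. The binding signal is a within-array Z-score, averaged across arrays of one protein sequence run at different concentrations or buffers and across linkers. A negative Z-score can be read as non-binding.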

[1] = target: GlcNAc(a1-4)Gal(b1-4)GalNAc
Outline: as §1

[2] = target: GlcNAc(b1-2)[GlcNAc(b1-6)]Man(a1-6)[GlcNAc(b1-4)][GlcNAc(b1-2)Man(a1-3)]Man(b1-4)GlcNAc(b1-4)GlcNAc
Outline: as §1

[3] = target: GlcNAc(b1-3)Gal(b1-4)GlcNAc(b1-3)Gal(b1-4)GlcNAc(b1-2)Man(a1-3)[GlcNAc(b1-3)Gal(b1-4)GlcNAc(b1-3)Gal(b1-4)GlcNAc(b1-2)Man(a1-6)]Man(b1-4)GlcNAc(b1-4)GlcNAc
Outline: as §1

[4] = target: GlcNAc(b1-3)Gal(b1-4)GlcNAc(b1-3)Gal(b1-4)GlcNAc(b1-3)Gal(b1-4)GlcNAc(b1-2)[GlcNAc(b1-3)Gal(b1-4)GlcNAc(b1-3)Gal(b1-4)GlcNAc(b1-3)Gal(b1-4)GlcNAc(b1-6)]Man(a1-6)[GlcNAc(b1-3)Gal(b1-4)GlcNAc(b1-3)Gal(b1-4)GlcNAc(b1-3)Gal(b1-4)GlcNAc(b1-2)Man(a1-3)]Man(b1-4)GlcNAc(b1-4)[Fuc(a1-6)]GlcNAc
Outline: as §1

[5] = target: GlcNAc(b1-4)[GlcNAc(b1-6)]GalNAc
Outline: as §1

Kdn(a2-3)Gal(b1-3)GlcNAc = target: Kdn(a2-3)Gal(b1-3)GlcNAc
Outline: as §1

[6] = target: Man(a1-2)Man(a1-3)[Man(a1-2)Man(a1-6)]Man(a1-6)[Man(a1-2)Man(a1-2)Man(a1-3)]Man
Outline: as §1

[7] = target: Man(a1-2)Man(a1-6)[Man(a1-3)]Man(a1-6)[Man(a1-2)Man(a1-2)Man(a1-3)]Man
Outline: as §1

[8] = target: Neu5Ac(a2-3)Gal(b1-4)GlcNAc(b1-3)Gal(b1-3)GlcNAc
Outline: as §1

[9] = target: Neu5Ac(a2-3)Gal(b1-4)GlcNAc(b1-3)Gal(b1-4)GlcNAc
Outline: as §1

[10] = target: Neu5Ac(a2-3)Gal(b1-4)GlcNAc(b1-3)Gal(b1-4)GlcNAc(b1-3)GalNAc
Outline: as §1

Neu5Ac(a2-3)GalNAc = target: Neu5Ac(a2-3)GalNAc
Outline: as §1

[11] = target: Neu5Ac(a2-3)[GalNAc(b1-4)]Gal(b1-4)GlcNAc(b1-3)GalNAc
Outline: as §1

[12] = target: Neu5Ac(a2-3)[Neu5Ac(a2-6)]GalNAc
Outline: as §1

Neu5Ac(a2-6)Gal(b1-4)Glc = target: Neu5Ac(a2-6)Gal(b1-4)Glc
Outline: as §1

[13] = target: Neu5Ac(a2-6)Gal(b1-4)GlcNAc(b1-2)Man(a1-6)Man(b1-4)GlcNAc(b1-4)GlcNAc
Outline: as §1

[14] = target: Neu5Ac(a2-6)Gal(b1-4)GlcNAc(b1-2)Man(a1-6)[Gal(b1-4)GlcNAc(b1-2)Man(a1-3)]Man(b1-4)GlcNAc(b1-4)GlcNAc
Outline: as §1

[15] = target: Neu5Ac(a2-6)Gal(b1-4)GlcNAc(b1-3)Gal(b1-4)GlcNAc(b1-2)Man(a1-3)[Neu5Ac(a2-6)Gal(b1-4)GlcNAc(b1-3)Gal(b1-4)GlcNAc(b1-2)Man(a1-6)]GalNAc
Outline: as §1

[16] = target: Neu5Ac(a2-6)Gal(b1-4)GlcNAc(b1-3)Gal(b1-4)GlcNAc(b1-3)Gal(b1-4)GlcNAc
Outline: as §1

[17] = target: Neu5Ac(a2-6)Gal(b1-4)GlcNAc(b1-3)Gal(b1-4)GlcNAc(b1-3)Gal(b1-4)GlcNAc(b1-2)Man(a1-3)[Neu5Ac(a2-6)Gal(b1-4)GlcNAc(b1-3)Gal(b1-4)GlcNAc(b1-3)Gal(b1-4)GlcNAc(b1-2)Man(a1-6)]GalNAc
Outline: as §1

[18] = target: Neu5Ac(a2-6)Gal(b1-4)GlcNAc(b1-3)Gal(b1-4)GlcNAc(b1-6)[Gal(b1-3)]GalNAc
Outline: as §1

[19] = target: Neu5Ac(a2-8)Neu5Ac(a2-3)Gal(b1-3)GalNAc(b1-4)[Neu5Ac(a2-3)]Gal(b1-4)Glc
Outline: as §1

[20] = target: Neu5Ac(a2-8)Neu5Ac(a2-8)Neu5Ac
Outline: as §1

[21] = target: Neu5Ac(a2-8)Neu5Gc(a2-3)Gal(b1-4)GlcNAc
Outline: as §1

[22] = target: Neu5Gc(a2-8)Neu5Gc(a2-3)Gal(b1-4)GlcNAc
Outline: as §1

[23] = target: Neu5Gc(a2-8)Neu5Gc(a2-3)Gal(b1-4)GlcNAc(b1-3)Gal(b1-4)GlcNAc
Outline: as §1

B1: PX14375A-pdi-503-28-503 (Parabacteroides distasonis) (protein)
chain: PLGSPEAGDISEERQAFLRLTAVYSVMKDFRYTWSMQCFGDVLSNDATYSGSSNDAQTFTLLENYQYQADHTEILNKYRYSYQCINKANLFIRDMEMADDALFSKYDKEQMIGEAKFIRAYTYFELVKTFGGVPCYTGVLDLDHERLGRASVEEIYSVIEQDLNDAVSVLPKKSEVANYESSYAGRITKGAAIAMQTRIYLYEKKYDEVKKAFEKFQNECGGEYSLVAPEDYTWQFSLDGEHCSSSILEVNMYNSSTQSSYNVNNGNRHVLMSMPRNMTIGFGCAQPTQALADAYDAEGDVIRKKTTLLSTEEAIEIETAAKGDVAPVTDDRTGWYNRKLYLAPGQREENRGNNQPTNLRLIRLAEVYLNYAEACYFSGDIANAQKYLNEVRSHVNLAPKNHTGSQLFEDIMNERHLEFGMEGFRFFDVVRVGWGEKVFNGTKKAEFGAKTPFSAGAEVLPIPQTEIDISDGLITN
With B1 the “glycan array binding signal (z-score)” value (Glc(a1-6)Glc(a1-6)Glc) was -0.184, the “glycan array binding signal (z-score)” value [1] was 0.594 and the “glycan array binding signal (z-score)” value [2] was -0.508. For the same binder, the “glycan array binding signal (z-score)” value [3] was 1.59, the “glycan array binding signal (z-score)” value [4] was 0.489 and the “glycan array binding signal (z-score)” value [5] was 2.82. For the same binder, the “glycan array binding signal (z-score)” value (Kdn(a2-3)Gal(b1-3)GlcNAc) was -0.519, the “glycan array binding signal (z-score)” value [6] was 1.42 and the “glycan array binding signal (z-score)” value [7] was -0.437. The “glycan array binding signal (z-score)” value [8] was -0.225, the “glycan array binding signal (z-score)” value [9] was 0.104 and the “glycan array binding signal (z-score)” value [10] was -0.442. For the same binder, the “glycan array binding signal (z-score)” value (Neu5Ac(a2-3)GalNAc) was -0.004, the “glycan array binding signal (z-score)” value [11] was -1.13 and the “glycan array binding signal (z-score)” value [12] was 0.006. For the same binder, the “glycan array binding signal (z-score)” value (Neu5Ac(a2-6)Gal(b1-4)Glc) was -0.412, the “glycan array binding signal (z-score)” value [13] was -0.882 and the “glycan array binding signal (z-score)” value [14] was -0.819. For the same binder, the “glycan array binding signal (z-score)” value [15] was 0.642, the “glycan array binding signal (z-score)” value [16] was 0.319 and the “glycan array binding signal (z-score)” value [17] was 1.64. The “glycan array binding signal (z-score)” value [18] was -0.493, the “glycan array binding signal (z-score)” value [19] was -0.127 and the “glycan array binding signal (z-score)” value [20] was -0.278. The “glycan array binding signal (z-score)” value [21] was 13.2, the “glycan array binding signal (z-score)” value [22] was -0.736 and the “glycan array binding signal (z-score)” value [23] was -0.755.
